Assay type in all cases: functional
The subject of assay [1] is Plasmodium falciparum. Nature of the assay: GSK_TCMDC: Inhibition of Plasmodium falciparum 3D7 in whole red blood cells, using parasite LDH activity as an index of growth. Test compounds present at 2uM.
Assay [2] deals with Plasmodium falciparum. Nature of the assay: GSK_TCMDC: Inhibition of Plasmodium falciparum Dd2 in whole red blood cells, using parasite LDH activity as an index of growth. Test compounds present at 2uM.
In the next assay the test system is HepG2. Description: GSK_TCMDC: Percent inhibition of human HepG2 cell line. Test compounds present at 10uM.

Broadly, the Inhibition is how much of the control response was suppressed. Take `COc1cccc(Nc2nc(C)cc(Nc3cccc(C#N)c3)n2)c1`: the Inhibition is listed as 100% in the assay with Plasmodium falciparum [1], 92% in the assay on Plasmodium falciparum [2] and 0% with HepG2.

With `CN1CCC(C(=O)N(Cc2ccc(-c3ccc(CNCCc4ccccc4)cn3)cc2)C2CCN(Cc3ccccc3)CC2)CC1.O=C(O)C(F)(F)F`, the Inhibition with Plasmodium falciparum [1] is 100%; in the assay on Plasmodium falciparum [2] it was 99%; in the assay on HepG2, 24%.

Turning to `COc1ccc(OCCCN2CCN(CC(c3ccc(F)cc3)N3CCN(C(C)C)CC3)CC2)c2ccccc12.O=C(O)C(F)(F)F` (centres undefined), the Inhibition amounted to 100% in the assay with Plasmodium falciparum [1], 32% in the assay with Plasmodium falciparum [2] and 30% in the assay with HepG2.

As for `CCC(CC(C)C(=O)O)=C(c1ccccc1)c1ccccc1` (centres undefined), the Inhibition with Plasmodium falciparum [1] is recorded as 98%; in the assay on Plasmodium falciparum [2], 1%; with HepG2, 12%.

`CC1CN(c2ccc(NC(=O)c3cccs3)cc2)CCN1Cc1cccc(F)c1.O=C(O)C(F)(F)F` (centres undefined): the Inhibition is recorded as 96% in the assay with Plasmodium falciparum [1], 96% with Plasmodium falciparum [2] and 5% in the assay with HepG2.

With `Cc1[nH]c(C)c(-c2ccc(CCc3ccc(C(F)(F)F)cc3)nc2)c(=O)c1Cl`, the Inhibition in the assay with Plasmodium falciparum [1] was found to be 97%; in the assay with Plasmodium falciparum [2], 97%; in the assay on HepG2 it was 24%.

For the molecule `CC(C)CCN1CCC(Oc2ccc(NC(=O)c3ccccc3)cc2Cl)CC1.O=C(O)C(F)(F)F`, the Inhibition with Plasmodium falciparum [1] came out at 87%; with Plasmodium falciparum [2], 88%; in the assay with HepG2 it was 17%.

For `Br.Cc1ccnc(Nc2nc(-c3ccccn3)cs2)c1`, the Inhibition in the assay with Plasmodium falciparum [1] is on record as 100%; in the assay with Plasmodium falciparum [2] it was 87%; in the assay with HepG2, 45%.

Regarding `COc1cc2nc(NCc3nc4ccccc4[nH]3)nc(N)c2cc1OC.Cl`, the Inhibition with Plasmodium falciparum [1] is reported as 97%; in the assay on Plasmodium falciparum [2] it was 10%; in the assay on HepG2 it was 3%.

Consider `Cn1cncc1C(=O)Nc1cccc(-c2ccc(-c3nc4cc(F)ccc4[nH]3)cc2)c1`, for which the Inhibition in the assay with Plasmodium falciparum [1] is 100%; in the assay with Plasmodium falciparum [2], 31%; in the assay on HepG2, 0%.

As for `Cl.Fc1cc(CN2CCCC2)ccc1OCCCN1CCN(c2cccc(Cl)c2Cl)CC1`, the values for the Inhibition in the assay with Plasmodium falciparum [1], in the assay with Plasmodium falciparum [2] and in the assay on HepG2 were 82%, 15% and 67%, respectively.

As for `O=C(O)C(F)(F)F.c1cc(-c2ccc(CNCCc3ccncc3)cc2)cc(-c2nc3ccccc3[nH]2)c1`, the Inhibition turned out to be 100% with Plasmodium falciparum [1], 99% with Plasmodium falciparum [2] and 41% with HepG2.

Turning to `Cc1cccc2nc(-c3ccc(-c4ccc(CN5CCC(N)C5)cc4)s3)[nH]c12.O=C(O)C(F)(F)F` (centres undefined), the results for the Inhibition in the assay on Plasmodium falciparum [1], in the assay with Plasmodium falciparum [2] and with HepG2 were 100%, 98% and 21%, respectively.

Regarding `Cc1cccc(C)c1OC(=O)C(C)C(O)C1(Sc2ccccc2)CCN(C)CC1` (centres undefined), the values for the Inhibition in the assay with Plasmodium falciparum [1], with Plasmodium falciparum [2] and with HepG2 were 98%, 92% and 23%, respectively.

As for `COc1cccc2c1CCN(CCN1CCC(CNC(=O)c3ccc(-c4ccc(C#N)cc4)cc3)CC1)C2`, the values for the Inhibition in the assay with Plasmodium falciparum [1], in the assay on Plasmodium falciparum [2] and in the assay with HepG2 were 99%, 98% and 57%, respectively.

As to `N#Cc1cc(C(=O)Nc2ccccc2)c(N)nc1SCC(=O)NC(c1ccccc1)c1cccs1` (centres undefined), the Inhibition with Plasmodium falciparum [1] was determined as 98%; in the assay with Plasmodium falciparum [2], 100%; in the assay on HepG2, 34%.

Take `O=C(O)C(F)(F)F.O=c1cc(NCCCNCc2cn(S(=O)(=O)c3ccccc3)c3ccccc23)[nH]c2ccccc12`: the Inhibition amounted to 91% in the assay on Plasmodium falciparum [1], 29% with Plasmodium falciparum [2] and 17% in the assay on HepG2.

Regarding `COc1ccc2nccc([C@@H](O)CN3CCC(NC(=O)/C=C/c4cc(F)cc(Br)c4)CC3)c2c1`, the figures for the Inhibition with Plasmodium falciparum [1], in the assay on Plasmodium falciparum [2] and in the assay with HepG2 were 95%, 50% and 24%, respectively.

Consider `CC1CCCCC1N(C)C1CCN(CCCNC(=O)C=Cc2ccccc2Cl)CC1` (centres undefined), for which the Inhibition was found to be 100% with Plasmodium falciparum [1], 14% in the assay with Plasmodium falciparum [2] and 30% in the assay with HepG2.

As to `CC(=O)Nc1ccc(OCCCCN(Cc2ccccc2OC(F)(F)F)c2ccc(C(F)(F)F)c(C#N)c2)c(Cl)c1`, the Inhibition in the assay on Plasmodium falciparum [1] stood at 89%; in the assay with Plasmodium falciparum [2], 96%; with HepG2, 11%.

As for `Cc1ccc(Cn2c(N3CCC(C(=O)NCc4cccs4)CC3)nc3ccccc32)cc1`, the Inhibition worked out at 99% in the assay on Plasmodium falciparum [1], 71% in the assay with Plasmodium falciparum [2] and 0% with HepG2.

On to `CCCOc1cc(O)c(-c2[nH]nc(C)c2Oc2ccccc2)cc1CC`, for which the Inhibition in the assay on Plasmodium falciparum [1] is on record as 91%; with Plasmodium falciparum [2], 46%; in the assay with HepG2 it was 0%.

Regarding `COc1ccc2nccc(N/N=C/c3ccc([N+](=O)[O-])cc3)c2c1`, the Inhibition with Plasmodium falciparum [1] was found to be 100%; with Plasmodium falciparum [2], 68%; with HepG2, 9%.

With `O=C(O)C(F)(F)F.c1ccc2[nH]c(-c3ccc(-c4ccc(CN5CCCCC5)cc4)cc3)nc2c1`, the values for the Inhibition in the assay on Plasmodium falciparum [1], with Plasmodium falciparum [2] and in the assay with HepG2 were 99%, 100% and 27%, respectively.

Turning to `O=C(Nc1nc(-c2ccccn2)cs1)c1ccc(S(=O)(=O)N2CCc3ccccc32)cc1`, the Inhibition with Plasmodium falciparum [1] is 89%; with Plasmodium falciparum [2], 15%; with HepG2 it was 47%.

Turning to `COCCN(C)CCCOc1cc2c(cc1OC)ncn2-c1cc(OCc2ccccc2C(F)(F)F)c(C(N)=O)s1.Cl`, the values for the Inhibition with Plasmodium falciparum [1], in the assay on Plasmodium falciparum [2] and in the assay on HepG2 were 98%, 49% and 24%, respectively.

In the case of `O=C(Cc1ccc(F)cc1)NC1CCN(c2ccnc3cc(Cl)ccc23)C1.O=C(O)C(F)(F)F` (centres undefined), the Inhibition in the assay on Plasmodium falciparum [1] stood at 99%; in the assay on Plasmodium falciparum [2], 85%; in the assay with HepG2, 0%.

As for `COc1ccc(CCNCCCCCCNCCc2cccc([N+](=O)[O-])c2)cc1OC.Cl`, the Inhibition in the assay with Plasmodium falciparum [1] is on record as 93%; in the assay with Plasmodium falciparum [2], 0%; in the assay with HepG2, 13%.

The values are drawn from ChEMBL document CHEMBL1157539, “Thousands of chemical starting points for antimalarial lead identification” (Nature, 2010).
